According to the antibiotic and cytotoxicity screens of Wong et al. (2023):
The campaign covered roughly 39,000 compounds. About 3,300 (8.5%) were called active. The entries come from a sample that favours actives as a whole.

tested on: HepG2; assay: cytotoxicity call (relative viability < 0.9); conditions: 10 µM

Row | Structure (SMILES) | cytotoxicity call
1 | C[C@@H]1CN([C@H](C)CO)C(=O)c2cc(-c3ccncc3)cnc2O[C@@H]1CN(C)S(=O)(=O)c1ccc(F)cc1 | inactive
2 | Cc1ccc(S(=O)(=O)N(C)C[C@@H]2Oc3ccc(N(C)C)cc3CC(=O)N([C@@H](C)CO)C[C@H]2C)cc1 | inactive
3 | O=C(C[C@H]1CC[C@H]2[C@@H](COC[C@@H](O)CN2S(=O)(=O)c2ccccc2)O1)NCCN1CCCCC1 | inactive
4 | C[C@H](CO)N1C[C@H](C)[C@H](CN(C)S(=O)(=O)c2ccc(F)cc2)OCCCC[C@H](C)Oc2ccc(NC(=O)Cc3ccccc3)cc2C1=O | inactive
5 | C[C@@H]1CN([C@@H](C)CO)C(=O)c2cc(NC(=O)CCCCCC(=O)Nc3ccccc3N)ccc2O[C@@H]1CN(C)C(=O)Nc1ccc(C(F)(F)F)cc1 | inactive
6 | C[C@@H]1CN([C@H](C)CO)C(=O)Cc2cc(NC(=O)Nc3ccc(F)cc3)ccc2O[C@H]1CN(C)Cc1ccc(Oc2ccccc2)cc1 | active
7 | Cc1ccc(S(=O)(=O)N(C)C[C@@H]2OCCCC[C@@H](C)Oc3ccc(NC(=O)Nc4ccccc4)cc3C(=O)N([C@H](C)CO)C[C@H]2C)cc1 | inactive
8 | C[C@H](CO)N1C[C@H](C)[C@H](CN(C)C(=O)NC2CCCCC2)OCCCC[C@H](C)Oc2ccc(NC(=O)Nc3ccc(C(F)(F)F)cc3)cc2C1=O | active
9 | O=S(=O)(NCC[C@H]1CC[C@@H](NS(=O)(=O)c2ccccc2Cl)[C@H](CO)O1)c1ccc(F)cc1 | inactive
10 | COC(=O)C1=C(C)NC(C)=C(C(=O)OCC(C)C)C1c1ccccc1[N+](=O)[O-] (configuration not stated) | inactive
11 | CCc1nnc(SCC(=O)OC)[nH]1 | inactive
12 | CC(C)(C)[S@@](=O)N1Cc2cc(C(=O)N3CCCCC3)nc(-c3cccc(C4=CCCC4)c3)c2[C@H]1CCO | inactive
13 | CCCCCCNC(=O)n1cc(F)c(=O)[nH]c1=O | active
14 | C[C@@H]1CN([C@H](C)CO)C(=O)c2cccc(NS(=O)(=O)c3ccccc3)c2O[C@H]1CN(C)Cc1ccc(Oc2ccccc2)cc1 | inactive
15 | C[C@@H]1CCCCO[C@@H](CN(C)S(=O)(=O)c2ccc(F)cc2)[C@@H](C)CN([C@H](C)CO)C(=O)c2cc(NS(C)(=O)=O)ccc2O1 | inactive
16 | Nc1nc(=S)c2ncn([C@@H]3O[C@H](CO)[C@@H](O)[C@H]3O)c2[nH]1 | active
17 | Cl.Clc1ccc2c(c1)CCc1cccnc1C2=C1CCNCC1 | active
18 | CO[C@H](CN(C)C(=O)Nc1ccc(C(F)(F)F)cc1)[C@H](C)CN(Cc1ccccc1Cl)[C@@H](C)CO | inactive
19 | C[C@@H]1CCCCO[C@H](CN(C)Cc2ccc(C(F)(F)F)cc2)[C@@H](C)CN([C@H](C)CO)C(=O)c2cc(NS(=O)(=O)c3ccccc3)ccc2O1 | inactive
20 | CN1CCN(C(=O)C[C@@H]2CC[C@H]3[C@@H](COc4ccc(NC(=O)c5cccs5)cc4C(=O)N3C)O2)CC1 | inactive
21 | C[C@H]1CN([C@@H](C)CO)S(=O)(=O)c2ccc(C#Cc3cccnc3)cc2O[C@H]1CN(C)CC1CCOCC1 | inactive
22 | C[C@H]1CN([C@@H](C)CO)C(=O)Cc2cc(NS(=O)(=O)c3ccccc3)ccc2O[C@H]1CN(C)Cc1ccc(-c2ccccc2)cc1 | active
23 | C[C@H]1CN([C@@H](C)CO)C(=O)Cc2cc(NC(=O)NC3CCCCC3)ccc2O[C@H]1CN(C)Cc1ccc(C(=O)Nc2ccccc2N)cc1 | active

Row | Structure (SMILES) | cytotoxicity call
24 | CCS(=O)(=O)N1CC[C@]2(CC1)CN([C@@H](CO)c1[nH]c3cc(ccc3c12)OC)C(=O)Cc1ccccn1 | inactive
25 | O=C(O)c1ccc(-n2nc(-c3ccccc3O)nc2-c2ccccc2O)cc1 | active
26 | Cc1noc(C)c1S(=O)(=O)Nc1ccc2c(c1)C(=O)N([C@@H](C)CO)C[C@H](C)[C@@H](CN(C)S(=O)(=O)c1cn(C)cn1)OCCCC[C@H](C)O2 | inactive
27 | C[C@@H]1CN([C@@H](C)CO)C(=O)c2cc(NC(=O)c3ccncc3)ccc2O[C@@H](C)CCCCO[C@H]1CN(C)Cc1ccc(C(F)(F)F)cc1 | inactive
28 | C[C@@H]1CCCCO[C@H](CN(C)C(=O)Nc2ccc(C(F)(F)F)cc2)[C@@H](C)CN([C@@H](C)CO)C(=O)c2cc(NC(=O)Nc3ccc(C(F)(F)F)cc3)ccc2O1 | inactive
29 | Cc1ccc(-c2ncns2)cc1 | inactive
30 | CCC(C)C1NC(=O)C(CCNCS(=O)(=O)[O-])NC(=O)C(NC(=O)C(CCNCS(=O)(=O)[O-])NC(=O)C(NC(=O)C(CCNCS(=O)(=O)[O-])NC(=O)CCCCC(C)C)C(C)O)CCNC(=O)C(C(C)O)NC(=O)C(CCNCS(=O)(=O)[O-])NC(=O)C(CCNCS(=O)(=O)[O-])NC(=O)C(C(C)CC)NC1=O.[Na+].[Na+].[Na+].[Na+].[Na+] (configuration not stated) | active
31 | Cc1ccc(S(=O)(=O)Nc2ccc3c(c2)C(=O)N([C@H](C)CO)C[C@@H](C)[C@H](CN(C)C(=O)C2CCCCC2)OCCCC[C@@H](C)O3)cc1 | inactive
32 | COCC(=O)Nc1ccc2c(c1)C(=O)N(C)C[C@@H](OC)[C@H](C)CN(Cc1ccccc1OC)[C@H](C)CO2 | inactive
33 | C[C@@H]1CCCCO[C@@H](CN(C)CC2CCCCC2)[C@@H](C)CN([C@@H](C)CO)C(=O)c2cc(NS(=O)(=O)c3ccc(F)cc3)ccc2O1 | inactive
34 | Cc1noc(C)c1NC(=O)Nc1ccc2c(c1)C(=O)N([C@H](C)CO)C[C@@H](C)[C@@H](CN(C)Cc1ccc3c(c1)OCO3)OCCCC[C@H](C)O2 | inactive
35 | COC(=O)[C@]12CCC(C)(C)C[C@H]1[C@H]1C(=O)C=C3[C@@]4(C)C=C(C#N)C(=O)C(C)(C)[C@@H]4CC[C@@]3(C)[C@]1(C)CC2 | active
36 | O=C(C[C@H]1CC[C@H]2[C@@H](COC[C@@H](O)CN2C(=O)Nc2ccc(C(F)(F)F)cc2)O1)NCCc1ccncc1 | inactive
37 | C[C@@H]1CN([C@@H](C)CO)C(=O)c2cccc(NC(=O)Nc3ccc(C(F)(F)F)cc3)c2O[C@@H]1CN(C)Cc1ccc(C(F)(F)F)cc1 | inactive
38 | C[C@H]1CCCCO[C@H](CN(C)C(=O)NC2CCCCC2)[C@@H](C)CN([C@@H](C)CO)C(=O)c2cc(NC(=O)NC3CCCCC3)ccc2O1 | inactive
39 | C[C@@H]1CN([C@H](C)CO)C(=O)Cc2cc(NC(=O)Nc3ccccc3)ccc2O[C@@H]1CN(C)S(=O)(=O)c1cn(C)cn1 | inactive
40 | Cc1noc(C)c1NC(=O)N(C)C[C@@H]1Oc2ccc(NC(=O)CCN3CCOCC3)cc2C(=O)N([C@H](C)CO)C[C@H]1C | inactive
41 | COC[C@H]1C[C@@H](c2nc(-c3ccc4c(c3)COc3cc5c(ccc6[nH]c([C@@H]7CC[C@H](C)N7C(=O)[C@@H](NC(=O)OC)C(C)C)nc65)cc3-4)c[nH]2)N(C(=O)[C@H](NC(=O)OC)c2ccccc2)C1 | inactive
42 | CC(=O)OC1CCC2(C)C(CCC3(C)C2CC=C2C4CC(C)(C)CCC4(C(=O)O)CCC23C)C1(C)C (configuration not stated) | inactive
43 | C[C@H](CO)N1C[C@H](C)[C@H](CN(C)Cc2ccc(C(=O)Nc3ccccc3N)cc2)OCCCC[C@H](C)Oc2ccc(N(C)C)cc2C1=O | inactive
44 | C[C@@H]1CCCCO[C@H](CN(C)S(=O)(=O)c2ccccc2)[C@@H](C)CN([C@@H](C)CO)C(=O)c2cc(NC(=O)CCC(F)(F)F)ccc2O1 | inactive
45 | C[C@H]1CN([C@@H](C)CO)C(=O)c2cc(NC(=O)Nc3ccc(C(F)(F)F)cc3)ccc2O[C@@H]1CN(C)Cc1ccc(Oc2ccccc2)cc1 | inactive
